Data published in PubChem BioAssay (NCI).
About 83,000 compounds went through this panel and 20% of them were active in at least one assay; those are over-represented in the sample as a whole.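 Step 1: grow cells in 96-well plates. Step 2: add test compound at a single concentration. Step 3: incubate 48 h. Step 4: record percent growth.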 Values without a mark were called inactive. Calls of active or inactive are those of the source. Rule for the calls: active = growth percent below 10; inactive = the rest.

Test system: K-562 leukemia
Assay: NCI-60 one-dose screen, 48 h (100 = growth as untreated, 0 = no growth, -100 = all killed)
Conditions: 10 µM unless noted

SMILES	growth
NS(=O)(=O)c1ccc(NC2=C(Cl)C(=O)c3ccccc3C2=O)cc1	18.6%
CCOC(=O)C1=C(COCCN)NC(C)=C(C(=O)OC)C1c1ccccc1Cl (configuration not stated)	59.1%
Cc1cc2c(C#N)n3c(c2cc1C)C(=O)C(c1ccccc1)Oc1ccccc1-3 (configuration not stated)	12.7%
CN(C)c1nc(N)nc(Cn2c(-c3nonc3N)nc3ccccc32)n1	23.1%
CCOC(=O)/C(=C/c1ccccc1)C(=O)c1ccccc1	38.9%
Cn1cnc([N+](=O)[O-])c1S(=O)(=O)Oc1ccc(Cl)cc1	16.1%
O=C(/C=C/c1ccccc1Cl)c1ccc(O)cc1	32.8%
Cn1c(=O)c2nc(SCc3ccccc3)n(C)c2n(C)c1=O	103%
O=C(/C(=C/c1cccc([N+](=O)[O-])c1)c1ccccc1)c1ccccc1	4.03% (active)
CCCCCCCC/C=C\CCCCCCCCOc1ccccc1CC(=O)NCC[N+]1(C)CCCC1	41.7%
O=NC1CC=CCC1c1ccccc1 (configuration not stated)	105%
CCC(C)(C)C(=O)O[C@H]1C[C@@H](C)C=C2C=C[C@H](C)[C@H](CC[C@@H]3C[C@@H](O)CC(=O)O3)[C@H]21	63.3%
COc1ccc2[nH]cc(/C=C3/C(=O)Nc4ccc(F)cc43)c2c1	72.1%
C[C@]12CC[C@@H]3c4ccc(O)cc4CC[C@H]3[C@@H]1CC[C@@H]2NS(=O)(=O)c1cccc(Br)c1	30.1%
NC(=O)NN=C(C1CC1)C1CC1	94.8%
CCC1=C(c2ccc(OC)cc2)C(C)(C)Oc2c1ccc(O)c2CN1CCCC1	-24.9% (active)
CN(C)c1ccc(/C=C\c2ccnc3ccccc23)cc1	26.8%
